Laboratory results published in PubChem BioAssay.
The source made the active and inactive calls.

Tests used:
[1] = small molecules captured by biotinylated probe aFSTL3 – biochemical, small-molecule microarray, fluorescence 635/667, stem cell growth factor project, primary screen (AID 1064); conditions: higher = more signal;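 also: measures binding of the biotinylated anti-FSTL3 antibody to printed compounds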
[2] = binders from COS7 lysate, DM2A8 probe, primary screen, torsin A project, cell lysate, small-molecule microarray, fluorescence 635/667 (AID 1065); conditions: higher = more signal, COS7 lysate expressing mutant human TOR1A
[3] = small molecules captured by biotinylated probe aFGF2 – biochemical, small-molecule microarray, fluorescence 635/667, stem cell growth factor project, primary screen (AID 1067); conditions: higher = more signal;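 also: measures binding of biotinylated aFGF2 protein to printed compounds on slides; z-score merges feature fluorescence and signal-to-noise across triplicate slides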
[4] = small molecules captured by biotinylated probe aFGF10 – biochemical, small-molecule microarray, fluorescence 635/667, stem cell growth factor project, primary screen (AID 1071); conditions: higher = more signal;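 also: score merges 667 nm spot intensity and signal to noise from triplicate slides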
[5] = molecular target: Neurogenic locus notch homolog protein 2 (Homo sapiens) (UniProt Q04721); test: small molecules binding Notch2 protein – biochemical, small-molecule microarray, 635 nm fluorescence, stem cell growth factors, primary screen (AID 1073); conditions: higher = more signal
Chain of Neurogenic locus notch homolog protein 2 (Homo sapiens) (Q04721 whole entry, looked up, canonical isoform): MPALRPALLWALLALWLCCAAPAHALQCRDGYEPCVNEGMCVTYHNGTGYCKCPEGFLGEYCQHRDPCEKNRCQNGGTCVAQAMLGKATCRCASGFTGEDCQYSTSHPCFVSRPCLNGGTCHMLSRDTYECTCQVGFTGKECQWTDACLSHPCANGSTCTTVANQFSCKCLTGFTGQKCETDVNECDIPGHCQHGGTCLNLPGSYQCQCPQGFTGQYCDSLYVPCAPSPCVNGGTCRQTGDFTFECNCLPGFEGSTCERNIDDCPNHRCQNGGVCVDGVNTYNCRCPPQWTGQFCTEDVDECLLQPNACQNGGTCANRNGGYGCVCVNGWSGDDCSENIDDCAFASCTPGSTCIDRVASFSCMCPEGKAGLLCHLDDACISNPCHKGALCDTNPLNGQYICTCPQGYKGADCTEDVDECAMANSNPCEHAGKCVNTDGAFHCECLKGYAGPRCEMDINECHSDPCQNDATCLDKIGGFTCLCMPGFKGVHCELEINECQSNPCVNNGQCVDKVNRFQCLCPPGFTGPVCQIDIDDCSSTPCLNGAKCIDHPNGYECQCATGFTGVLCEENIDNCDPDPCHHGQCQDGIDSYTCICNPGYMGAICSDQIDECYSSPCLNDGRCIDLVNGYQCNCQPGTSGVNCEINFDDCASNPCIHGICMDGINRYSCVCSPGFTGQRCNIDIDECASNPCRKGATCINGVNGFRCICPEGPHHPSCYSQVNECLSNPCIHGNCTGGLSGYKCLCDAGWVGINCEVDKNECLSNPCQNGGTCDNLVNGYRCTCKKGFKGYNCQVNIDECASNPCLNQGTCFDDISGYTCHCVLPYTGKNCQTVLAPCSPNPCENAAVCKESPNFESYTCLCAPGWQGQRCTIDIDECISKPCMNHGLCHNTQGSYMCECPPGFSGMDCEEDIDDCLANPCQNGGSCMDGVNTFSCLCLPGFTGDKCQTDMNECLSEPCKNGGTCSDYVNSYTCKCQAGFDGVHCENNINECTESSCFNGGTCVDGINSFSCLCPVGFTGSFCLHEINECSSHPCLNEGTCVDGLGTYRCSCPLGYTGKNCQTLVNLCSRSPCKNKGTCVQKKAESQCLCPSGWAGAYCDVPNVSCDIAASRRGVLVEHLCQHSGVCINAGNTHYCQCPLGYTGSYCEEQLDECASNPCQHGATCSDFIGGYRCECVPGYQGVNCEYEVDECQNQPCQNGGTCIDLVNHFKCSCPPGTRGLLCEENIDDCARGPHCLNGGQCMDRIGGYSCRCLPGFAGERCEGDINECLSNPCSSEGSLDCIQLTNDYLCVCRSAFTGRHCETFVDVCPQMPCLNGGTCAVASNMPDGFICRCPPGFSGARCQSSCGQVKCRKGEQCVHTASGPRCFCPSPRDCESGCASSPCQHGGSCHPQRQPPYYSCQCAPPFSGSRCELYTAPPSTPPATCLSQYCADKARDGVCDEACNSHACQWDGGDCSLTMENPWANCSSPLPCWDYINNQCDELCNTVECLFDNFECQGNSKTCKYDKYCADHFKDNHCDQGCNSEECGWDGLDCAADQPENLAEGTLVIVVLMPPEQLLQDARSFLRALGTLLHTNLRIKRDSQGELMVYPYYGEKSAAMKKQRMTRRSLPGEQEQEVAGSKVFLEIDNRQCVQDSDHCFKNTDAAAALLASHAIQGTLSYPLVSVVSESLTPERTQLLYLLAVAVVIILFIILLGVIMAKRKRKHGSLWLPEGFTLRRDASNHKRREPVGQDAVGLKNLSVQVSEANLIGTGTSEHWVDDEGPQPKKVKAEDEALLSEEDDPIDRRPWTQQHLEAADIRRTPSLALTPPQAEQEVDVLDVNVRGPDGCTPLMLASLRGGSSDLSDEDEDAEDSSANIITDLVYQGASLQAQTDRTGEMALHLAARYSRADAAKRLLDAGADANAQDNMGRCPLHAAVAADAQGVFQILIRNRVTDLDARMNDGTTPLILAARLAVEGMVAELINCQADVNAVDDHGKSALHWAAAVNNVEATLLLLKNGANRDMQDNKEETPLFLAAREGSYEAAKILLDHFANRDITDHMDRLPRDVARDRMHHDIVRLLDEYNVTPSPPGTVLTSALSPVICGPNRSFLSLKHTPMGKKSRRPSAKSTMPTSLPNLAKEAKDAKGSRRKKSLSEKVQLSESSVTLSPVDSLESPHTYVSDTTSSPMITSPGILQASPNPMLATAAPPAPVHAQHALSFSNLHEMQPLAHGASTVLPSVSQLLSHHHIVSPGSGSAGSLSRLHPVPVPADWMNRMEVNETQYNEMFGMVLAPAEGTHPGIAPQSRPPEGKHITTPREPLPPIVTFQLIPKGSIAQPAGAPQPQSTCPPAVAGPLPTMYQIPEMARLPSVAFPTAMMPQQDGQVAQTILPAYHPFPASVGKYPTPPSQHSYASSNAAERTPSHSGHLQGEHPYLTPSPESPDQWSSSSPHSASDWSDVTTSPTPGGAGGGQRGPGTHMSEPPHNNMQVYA

[6] = molecular target: Pro-neuregulin-1, membrane-bound isoform (Homo sapiens) (UniProt Q02297); test: small molecules binding neuregulin-1 protein – biochemical, small-molecule microarray, fluorescence 635/667, psychiatric disease protein project, primary screen (AID 1075); conditions: NRG1 binding, 635 nm fluorescence, higher = more signal;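 also: score combines 667 nm spot fluorescence with signal to noise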
Chain of Pro-neuregulin-1, membrane-bound isoform (Homo sapiens) (Q02297 whole entry, looked up, the tested form may be a part, canonical isoform): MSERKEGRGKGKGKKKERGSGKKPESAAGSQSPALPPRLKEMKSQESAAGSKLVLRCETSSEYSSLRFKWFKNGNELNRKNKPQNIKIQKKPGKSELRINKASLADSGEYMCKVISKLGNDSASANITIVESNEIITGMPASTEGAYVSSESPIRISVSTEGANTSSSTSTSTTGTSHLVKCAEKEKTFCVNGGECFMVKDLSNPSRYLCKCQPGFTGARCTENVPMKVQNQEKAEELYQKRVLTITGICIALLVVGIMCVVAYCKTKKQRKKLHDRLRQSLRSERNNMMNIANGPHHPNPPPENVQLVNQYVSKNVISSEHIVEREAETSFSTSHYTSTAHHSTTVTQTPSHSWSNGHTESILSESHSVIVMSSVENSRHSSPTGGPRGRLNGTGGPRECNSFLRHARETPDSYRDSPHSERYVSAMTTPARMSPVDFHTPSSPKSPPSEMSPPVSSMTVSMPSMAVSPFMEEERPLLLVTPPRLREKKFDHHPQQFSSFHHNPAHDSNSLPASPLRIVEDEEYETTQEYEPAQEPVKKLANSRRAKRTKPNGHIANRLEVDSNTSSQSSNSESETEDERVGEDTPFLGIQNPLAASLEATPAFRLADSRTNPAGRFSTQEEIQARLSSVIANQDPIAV

[7] = test system: Neuregulin-1 EGF-like domain; test: small molecules binding NRG1 EGF domain – biochemical, small-molecule microarray, 635 nm fluorescence, primary screen (AID 1081); conditions: higher = more signal;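 also: binding of the protein to compounds printed on small-molecule microarray slides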
[8] = FRG1 expression reporter modulators in myotubes – cell-based, C2C12 myotubes, firefly/Renilla luciferase, luminescence, FRG1 inhibition for FSHD, primary screen (AID 1084); conditions: FRG1 promoter luciferase, higher = more signal, called active from +8 up or from −8 down
[9] = small molecules captured by biotinylated probe aFST – biochemical, small-molecule microarray, fluorescence 635/667, stem cell growth factor project, primary screen (AID 1086); conditions: higher = more signal;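 also: score merges 667 nm fluorescence with signal-to-noise of each printed compound spot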
[10] = binders of probe aHhip on microarray, primary screen, stem cell growth factor project, biochemical, small-molecule microarray, fluorescence 635/667 (AID 1087); conditions: higher = more signal;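 also: score merges spot fluorescence at 667nm with spot signal to noise ratio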

SMILES | composite z-score [1] | composite z-score [2] | composite z-score [3] | composite z-score [4] | composite z-score [5] | composite z-score [6] | composite z-score [7] | z-score [8] | composite z-score [9] | composite z-score [10]
COC(=O)C1N=C(c2ccc(OCCCO)cc2)N(c2ccccc2)O1 (stereo not given) | 0.397 | 0.148 | -0.0189 | 1.17 | 1.54 | 1.1 | 0.913 | 2.35 (inactive) | 0.897 | -0.317
O=C1[C@@]23C=C(Br)[C@H](C[C@@H]2COC3)[C@@]12CO2 | -0.325 | 0.422 | -0.112 | 0.38 | 0.32 | 0.0504 | 0.0447 | -0.214 (inactive) | 0.159 | -0.268
CN(C)CCCNC(=O)[C@@H]1c2ccccc2C(=O)N(C2CCCCC2)[C@H]1c1ccc(CO)cc1 | -0.537 | 0.249 | 0.0036 | 0.577 | 1.57 | 1.59 | 1.41 | -0.988 (inactive) | 0.434 | -0.131
C=C(COC)/C(=C/C[C@H](OC(C)=O)c1cccc(OCCO)c1)c1cnc2ccccc2c1 | -0.194 | 0.569 | -0.0325 | 1.05 | 1.26 | 0.743 | 1.11 | 1.46 (inactive) | 0.654 | 0.107
COCCOC(=O)N1C(=O)[C@@]2(c3cc(C#CCC(C(=O)OC)C(=O)OC)ccc31)[C@H](C(=O)NC[C@H](O)c1ccccc1)[C@H]1C(=O)O[C@H](c3ccccc3)[C@H](c3ccccc3)N1[C@@H]2c1ccc(O)cc1 | -0.0562 | 0.498 | -0.0647 | 0.954 | 0.269 | 1.01 | 1.28 | -0.81 (inactive) | 1.04 | 0.213
CO[C@H]1O[C@H](CO)[C@@H](OC(=O)Nc2ccc(C#N)cc2)[C@@H]2OC(=O)[C@H](Cc3cccc(Br)c3)C/C=C/C[C@@H](Cc3cccc(Br)c3)C(=O)O[C@@H]12 | -0.381 | -0.0617 | -0.0181 | 0.503 | 0.626 | 0.514 | 0.3 | -0.362 (inactive) | 0.572 | 0.195
Cc1ccc(S[C@]2(C(=O)NCC(C)C)CC(=O)N(C3Cc4ccccc4C3)[C@@H]2c2ccc(CO)cc2I)cc1 | 0.757 | -0.5 | -0.0238 | 0.166 | -1.01 | 0.123 | -0.126 | -1.83 (inactive) | 0.962 | 0.513
O=C1N(CCS(=O)(=O)c2ccccc2)Cc2ccccc2[C@@H]2OC(c3ccc(OCCCO)cc3)=N[C@]12CCS(=O)(=O)c1ccccc1 | 0.215 | 0.675 | 0.115 | 0.507 | 1.66 | 1.46 | 1.39 | -2.06 (inactive) | 1.18 | 0.0053
C#C[C@@H](CC)O[Si](C#CCCCC#N)(C(C)C)C(C)C | 0.0465 | 0.934 | -0.0891 | -0.146 | -0.604 | 0.873 | 0.74 | -0.0405 (inactive) | -0.241 | -0.236
CCCCCCCCCCC(O)C1C=CC2C(=O)N(c3ccccc3)C(=O)C2N1Nc1ccccc1F (stereo not given) | 0.51 | -0.165 | -0.0647 | 0.183 | -0.503 | 1.22 | 0.586 | 0.15 (inactive) | -0.08 | -0.185
Cc1ccc(S[C@]2(C(=O)NCc3ccccc3)CC(=O)N(Cc3cc(C(F)(F)F)cc(C(F)(F)F)c3)[C@@H]2c2ccc(CO)cc2I)cc1 | 0.436 | -0.3 | -0.0767 | -1.03 | -1.44 | 1.11 | 0.623 | -0.452 (inactive) | -0.292 | -0.132
COc1ccc([Si](C)(C)[C@@H]2[C@@H](CC(=O)N3Cc4ccccc4C[C@H]3CO)O[C@]3(C(=O)N(Cc4ccc(N5CCC5=O)cc4)c4ccccc43)[C@H]2C)cc1 | -0.406 | 0.351 | -0.12 | 0.163 | 0.291 | 0.636 | 0.866 | -1.63 (inactive) | 0.246 | -0.23
C=C(COC)C(=O)CC[C@@H](OC(=O)c1cccnc1)c1ccccc1OCCO | 0.403 | 1.66 | -0.122 | 0.276 | -0.427 | 0.754 | 0.655 | 0.0248 (inactive) | 0.327 | 0.0176
C=CCN1C(=O)[C@]2(O[C@H](CCO)[C@@H]([Si](C)(C)c3ccc(OC)cc3)[C@@H]2C)c2cc(N3C(=O)COc4ccccc43)ccc21 | 0.174 | -0.142 | -0.0597 | 0.606 | 0.248 | 0.966 | 0.698 | -0.998 (inactive) | -0.0347 | -0.297
[N-]=[N+]=NCc1ccccc1[C@H]1OC(c2ccc(OCCCO)cc2)=N[C@@]1(CCS(=O)(=O)c1ccccc1)C(=O)NCc1ccccc1 | 0.174 | 0.447 | 0.138 | 0.914 | 1.53 | 1.33 | 1.24 | -1.68 (inactive) | 0.981 | 1.05
